These results are taken from PubChem BioAssay (NCATS).

Where “and” joins values, the source holds several entries; their conditions need not be identical. Identical values can stand only once. Results filed as inconclusive are left out. A call without a number means that no potency is given here. Calls of active or inactive are those of the source. Calls follow the shape of the dose curve; as a rule, active = well fitted inhibition curve with a large enough effect; inconclusive = small, poorly fitted or top-dose-only effect; inactive = no such curve, though single readings can be large or run the other way.
Potency is read from the fitted curve at half-maximal effect.

The assay is described as follows: Primary qHTS for inhibitors of nuclear receptor binding SET domain protein 2 (NSD2) in an RCH-ACV wild type WT cells (2C) (AID 1645877). Also: nearly all actives have a fitted effect of over 70% in size. The conditions noted are these: RCH-ACV (leukaemia line) NSD2 WT (2C) viability, CellTiter-Glo, 72 h; series mostly up to 44.9 µM. The source says:
Assay Provider: Jonathan D. Licht, MD
University of Florida College of Medicine, Gainesville, FL
Mutations in epigenetic regulators are common in relapsed pediatric acute lymphoblastic leukemia (ALL). Here, we uncovered the mechanism underlying the relapse of ALL driven by an activating mutation of the NSD2 histone methyltransferase (p.E1099K). […] Correction of this mutation restored glucocorticoid sensitivity. The transcriptional response to glucocorticoids was blocked in NSD2 mutant cells due to depressed glucocorticoid receptor (GR) levels and the failure of glucocorticoids to autoactivate GR expression. […] Pre-treatment of NSD2 p.E1099K cell lines and PDX samples with PRC2 inhibitors reversed glucocorticoid resistance in vitro and in vivo.
High-throughput drug screening of isogenic RCH-ACV cell lines was performed at the National Center for Advancing Translational Science (NCATS), National Institutes of Health as previously described (1). Briefly, isogenic RCH-ACV NSD2 p.E1099K mutant (9B) and WT cells (2C) were plated at 500 cells/well in a 1536-well plate with a 72-hour incubation with compounds prior to addition of CellTiter-Glo to assess cell viability. NCATS libraries screened include: NPC, MIPE 5.0, Kinase and NPACT. To determine compound activity in the qHTS assay, the concentration-response data for each sample was plotted and modeled by a four-parameter logistic fit yielding IC50 and efficacy (maximal response) values. The area under the curve (AUC) of the dose-response curve ensures both efficacy (magnitude of cell killing) and potency (concentration that elicits cell killing) are accounted for in the analysis of activity.
1. Tobie D Lee, Olivia W Lee, Kyle R Brimacombe, Lu Chen, Rajarshi Guha, Sabrina Lusvarghi, Bethilehem G Tebase, Carleen Klumpp-Thomas, Robert W Robey, Suresh V Ambudkar, Min Shen, Michael M Gottesman, Matthew D Hall. A High-Throughput Screen of a Library of Therapeutics Identifies Cytotoxic Substrates of P-glycoprotein. Mol Pharmacol. 2019, Nov;96(5):629-640.
With `Cc1c(O)cccc1C(=O)N[C@@H](CSc1ccccc1)[C@H](O)CN1C[C@H]2CCCC[C@H]2C[C@H]1C(=O)NC(C)(C)C`, the Potency was 16.8 µM (active).

With `CCOC(=O)[C@H](CCc1ccccc1)N[C@@H](C)C(=O)N1C(=O)N(C)C[C@H]1C(=O)O`, the Potency result is “inactive”.

Consider `O=C1Nc2ccc(Cl)cc2[C@@](C#CC2CC2)(C(F)(F)F)O1`, for which the Potency is 20.9 µM (active) and 26.3 µM (active).

For `NCC(=O)CCC(=O)O`, the Potency entry was “inactive”.

Consider `O=c1cc(CO)occ1O`, for which the Potency result was “inactive”.

`CN1CCOC(c2ccccc2)c2ccccc2C1` (stereo not given): the Potency entry is “inactive”.

For the compound `CC12CCC(CC1)C(C)(C)O2`, the Potency entry is “inactive”.

With `C[C@@H]1CCN(C(=O)[C@H](CCCN=C(N)N)NS(=O)(=O)c2cccc3c2NC[C@H](C)C3)[C@@H](C(=O)O)C1`, the Potency entry was “inactive”.

Turning to `O=Cc1ccccc1C=O`, the Potency result is “inactive”.

Regarding `C[C@](N)(Cc1ccc(O)cc1)C(=O)O`, the outcome is “inactive [at 4.96 µM]”.

As to `O=c1cc[nH]c(=O)[nH]1`, the Potency entry was “inactive”.

For `CCCCN(CCCC)CCCOC(=O)c1ccc(N)cc1`, the Potency result was “inactive”.

As for `Cc1ccc2nc(N)[nH]c(=O)c2c1Sc1ccncc1`, the Potency was 2.05 µM (active).

For the compound `COc1ccc2cc1Oc1ccc(cc1)C[C@H]1c3c(cc4c(c3Oc3cc5c(cc3OC)CCN(C)[C@@H]5C2)OCO4)CCN1C`, the Potency was 9.44 µM (active) and 9.16 µM (active).

In the case of `N[C@H](C(=O)O)c1ccc(O)cc1`, the Potency entry was “inactive”.

Regarding `COCCOC(=O)C1=C(C)NC(C)=C(C(=O)OC/C=C/c2ccccc2)C1c1cccc([N+](=O)[O-])c1` (stereo not given), the Potency is 21.1 µM (active).

As for `NCCNCCNCCN`, the Potency entry was “inactive”.

In the case of `CCCOC(=O)c1ccccc1`, the Potency result is “inactive”.

On to `CN(C)CCOC(C)(c1ccccc1)c1ccccn1` (stereo not given), for which the Potency entry was “inactive”.

Regarding `CCCCCCCCCCCCCCCCCCOCC(O)CO` (stereo not given), the Potency result was “inactive”.

Regarding `O=C(CCCN1CCN(c2ccccn2)CC1)c1ccc(F)cc1`, the Potency result was “inactive”.

As for `CCOC(CN1CCN(CC(C)C(=O)c2ccccc2)CC1)c1ccccc1` (stereo not given), the Potency was 14.5 µM (active).

On to `CCCCC/C(C=O)=C\c1ccccc1`, for which the Potency result is “inactive”.

With `COc1cc(C(=O)N2CCOCC2)cc(OC)c1OC`, the Potency entry is “inactive”.

Consider `CC1(C)CO[C@@H](CC(=O)O)CN1`, for which the Potency result is “inactive”.

On to `Cc1cc(N)c2ccccc2[n+]1CCCCCCCCCC[n+]1c(C)cc(N)c2ccccc21`, for which the Potency was 3.25 µM (active).

As to `C[C@]12CC[C@@H]3c4ccc(O)cc4CC[C@H]3[C@@H]1CC[C@@H]2OC(=O)CCC1CCCC1`, the Potency entry was “inactive”.

Regarding `O=C(O)[C@H](O)c1ccccc1`, the Potency result is “inactive”.

As for `C[C@@H]1CN(c2c(F)c(F)c3c(=O)c(C(=O)O)cn(C4CC4)c3c2F)C[C@H](C)N1`, the Potency result was “inactive”.

For the compound `O=S(=O)(O)c1cc(I)c(O)c2ncccc12`, the Potency entry was “inactive”.

With `CNC(=O)Oc1ccc2c(c1)[C@]1(C)CCN(C)[C@@H]1N2C`, the Potency entry was “inactive”.

As to `CCCCOc1cc(C(=O)OCCN(CC)CC)ccc1N`, the Potency entry is “inactive”.

As to `Cn1cc[nH]c1=S`, the Potency result is “inactive”.

For `Cn1c(=O)c2c(ncn2CC2OCCO2)n(C)c1=O`, the Potency result is “inactive”.

Consider `CN1[C@@H]2CC[C@H]1CC(OC(=O)C(O)c1ccccc1)C2` (stereo not given in full), for which the Potency result was “inactive”.

In the case of `CCC(=O)c1ccc(O)cc1`, the Potency result is “inactive”.

With `CC(=O)Oc1c(C)c(C)c2c(c1C)CC[C@@](C)(CCC[C@H](C)CCC[C@H](C)CCCC(C)C)O2`, the Potency result is “inactive”.

Consider `CCOc1nc2cccc(C(=O)O)c2n1Cc1ccc(-c2ccccc2-c2nn[nH]n2)cc1`, for which the Potency result was “inactive”.

On to `O=C(O)Cc1sc(-c2ccccc2)nc1-c1ccc(Cl)cc1`, for which the Potency entry is “inactive”.

`OCC(CO)N[C@H]1C[C@](O)(CO)[C@@H](O)[C@H](O)[C@H]1O`: the Potency entry was “inactive”.
